In general, AC50 refers to the concentration at which the activity in the assay is half-maximal.

In PubChem BioAssay (EPA / NIEHS) one finds outcome and AC50 data, which are given here for 9 compounds.

Test [1] deals with mouse Cholecystokinin, CCK1 Receptor (CCKA), Cckar (gene 12425) (UniProt O08786). The experiment in a line: NVS_GPCR_mCCKAPeripheral: NovaScreen (NVS) G Protein-Coupled Receptor Assay for mouse Cholecystokinin, CCK1 Receptor (CCKA) (AID 2283285). In outline:
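Chemicals were first screened in duplicate at 25 uM, with those meeting threshold (e.g., 30% inhibition) retested in singleton concentration series to 50 uM maximum. Binding of radioligand to mouse pancreatic membranes was read after 2 h by filtration and scintillation counting.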

Test [2] deals with rabbit Platelet Activating Factor Receptor (PAF), gene 100354046. Put plainly: NVS_GPCR_rabPAF: NovaScreen (NVS) G Protein-Coupled Receptor Assay for rabbit Platelet Activating Factor Receptor (PAF) (AID 2283287). In outline: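 Rabbit platelet membrane preparation; radioligand displacement read by filter-based scintillation counting 1 h after dosing, loss of signal versus DMSO. Primary screen in duplicate at 25 uM, actives followed up in concentration series.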

For test [3], the system named is 5-hydroxytryptamine receptor 2C (pig). Put plainly: NVS_GPCR_p5HT2C: NovaScreen (NVS) G Protein-Coupled Receptor Assay for pig Serotonin, 5-Hydroxytryptamine Receptor 2C (5HT2C) (AID 2283288). Put shortly: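 Radioligand displacement on membranes from pig choroid plexus, detected by filter scintillation counting after 1 h. Tested first at a single 25 uM in duplicate, then in concentration-response for actives; DMSO served as baseline.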

A further test concerns the target Adra2b (gene 24174) (UniProt P19328). The experiment in a line: NVS_GPCR_rmAdra2B: NovaScreen (NVS) G Protein-Coupled Receptor Assay for hybird cells Adrenergic, Alpha 2B Receptor (Adra2B) (AID 2283306). In outline: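 Compounds screened first at 25 uM in duplicate, with actives followed up in concentration-response; specific radioligand displacement from hybrid neuroglioma/blastoma cell membrane preparations measured by filter scintillation counting after 1 h, normalized to DMSO.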

Test [4] addresses rat Neurokinin-3 Receptor (NK3), Tacr3 (gene 24808) (UniProt P16177). The experiment in a line: NVS_GPCR_rNK3: NovaScreen (NVS) G Protein-Coupled Receptor Assay for rat Neurokinin-3 Receptor (NK3) (AID 2283310). Put shortly:
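Filter-based radioligand displacement on rat cortex membrane preparations, read by scintillation 2 h post-dose. Chemicals first tested in duplicate at 25 uM; actives followed up in concentration series with a 50 uM maximum.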

Test [5] deals with rat Opioid Receptor, Non-selective Sodium (Na+) Binding, Oprm1 (gene 25601) (UniProt P33535). The experiment in a line: NVS_GPCR_rOpiate_NonSelectiveNa: NovaScreen (NVS) G Protein-Coupled Receptor Assay for rat Opioid Receptor, Non-selective Sodium (Na+) Binding (AID 2283311). In outline: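 Filtration radioligand binding on rat forebrain membrane preparations, read 1.5 h after dosing. Single-concentration 25 µM primary screen in duplicate, followed by singleton concentration series to 50 µM max for actives; DMSO baseline.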
Chain of rat Opioid Receptor, Non-selective Sodium (Na+) Binding, Oprm1 (gene 25601) (P33535 whole entry, looked up): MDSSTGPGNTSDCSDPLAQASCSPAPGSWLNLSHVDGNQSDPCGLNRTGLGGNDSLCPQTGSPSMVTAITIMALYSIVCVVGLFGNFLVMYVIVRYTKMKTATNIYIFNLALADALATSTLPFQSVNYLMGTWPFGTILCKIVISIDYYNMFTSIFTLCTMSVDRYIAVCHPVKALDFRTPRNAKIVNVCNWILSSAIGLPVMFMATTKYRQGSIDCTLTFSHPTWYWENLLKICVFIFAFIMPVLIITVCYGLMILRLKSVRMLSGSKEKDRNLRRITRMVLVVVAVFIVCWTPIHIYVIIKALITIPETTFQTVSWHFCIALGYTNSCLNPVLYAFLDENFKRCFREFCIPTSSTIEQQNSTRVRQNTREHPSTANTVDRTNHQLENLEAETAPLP

Test [6] has as its target rat Serotonin, 5-Hydroxytryptamine Receptor 1 (5HT1), Non-Selective Binding, Htr1a (gene 24473) (UniProt P19327). The experiment in a line: NVS_GPCR_r5HT1_NonSelective: NovaScreen (NVS) G Protein-Coupled Receptor Assay for rat Serotonin, 5-Hydroxytryptamine Receptor 1 (5HT1), Non-Selective Binding (AID 2283286). In outline:
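Binding of a radioligand to rat cortex membranes is read by filtration and scintillation counting after 1 h. Compounds were screened at 25 uM in duplicate. Actives were then titrated to a top of 50 uM. DMSO is the baseline.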

For test [7], the target named is rat Serotonin, 5-Hydroxytryptamine Receptor (5HT), Non-Selective Binding, Htr1a (gene 24473) (UniProt P19327). Put plainly: NVS_GPCR_r5HT_NonSelective: NovaScreen (NVS) G Protein-Coupled Receptor Assay for rat Serotonin, 5-Hydroxytryptamine Receptor (5HT), Non-Selective Binding (AID 2283295). In outline: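 Rat cortex membrane preparation incubated 1 h with radioligand and test chemical; bound radioactivity counted after filtration. Screening began in duplicate at 25 uM with concentration-series follow-up; fitting relative to DMSO.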
Chain of rat Serotonin, 5-Hydroxytryptamine Receptor (5HT), Non-Selective Binding, Htr1a (gene 24473) (P19327 whole entry, looked up): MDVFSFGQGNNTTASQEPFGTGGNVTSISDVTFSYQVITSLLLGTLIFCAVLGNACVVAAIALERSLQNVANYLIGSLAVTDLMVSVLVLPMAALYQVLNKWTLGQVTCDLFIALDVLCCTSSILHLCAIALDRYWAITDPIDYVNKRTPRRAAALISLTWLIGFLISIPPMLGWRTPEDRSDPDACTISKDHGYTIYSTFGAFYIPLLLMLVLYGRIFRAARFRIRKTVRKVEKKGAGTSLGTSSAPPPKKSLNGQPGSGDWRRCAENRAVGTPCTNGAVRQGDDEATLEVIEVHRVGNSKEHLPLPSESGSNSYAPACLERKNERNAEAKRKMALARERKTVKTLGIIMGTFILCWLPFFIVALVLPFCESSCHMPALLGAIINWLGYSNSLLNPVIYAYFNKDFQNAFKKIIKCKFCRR

Test [8] deals with rat Adrenergic, Alpha 1A Receptor (Adra1A), Adra1a (gene 29412) (UniProt P43140). The experiment in a line: NVS_GPCR_rAdra1A: NovaScreen (NVS) G Protein-Coupled Receptor Assay for rat Adrenergic, Alpha 1A Receptor (Adra1A) (AID 2283296). In outline: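 Filter radiodetection after 1 h competitive binding on CEC-pretreated rat cortical membranes. Duplicate single-point screening at 25 uM; active chemicals retested across concentration series.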
Chain of rat Adrenergic, Alpha 1A Receptor (Adra1A), Adra1a (gene 29412) (P43140 whole entry, looked up): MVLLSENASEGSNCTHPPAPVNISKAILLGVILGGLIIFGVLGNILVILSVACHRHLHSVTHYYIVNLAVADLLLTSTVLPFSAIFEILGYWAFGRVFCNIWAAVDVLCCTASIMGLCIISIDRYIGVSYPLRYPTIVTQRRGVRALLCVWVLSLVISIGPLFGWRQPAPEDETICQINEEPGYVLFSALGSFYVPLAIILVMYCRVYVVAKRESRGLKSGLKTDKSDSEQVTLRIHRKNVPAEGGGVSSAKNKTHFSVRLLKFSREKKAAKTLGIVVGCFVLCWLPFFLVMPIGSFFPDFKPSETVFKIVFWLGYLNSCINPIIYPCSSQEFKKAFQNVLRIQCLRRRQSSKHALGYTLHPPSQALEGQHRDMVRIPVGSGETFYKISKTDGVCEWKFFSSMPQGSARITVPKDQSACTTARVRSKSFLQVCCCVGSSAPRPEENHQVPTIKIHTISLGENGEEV

Test [9] deals with rat Adrenergic, Alpha 1B Receptor (Adra1B), gene 24173. The experiment in a line: NVS_GPCR_rAdra1B: NovaScreen (NVS) G Protein-Coupled Receptor Assay for rat Adrenergic, Alpha 1B Receptor (Adra1B) (AID 2283297). Put shortly:
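Filter-binding radioligand competition on membranes from rat liver, read after 1 h by scintillation counting. Single-concentration duplicate screen at 25 uM, followed by concentration-response on actives, normalised to DMSO.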

Test [10] deals with rat Adrenergic Receptor, Beta (Adrb), Non-selective Binding, Adrb1 (gene 24925) (UniProt P18090). Put plainly: NVS_GPCR_rAdrb_NonSelective: NovaScreen (NVS) G Protein-Coupled Receptor Assay for rat Adrenergic Receptor, Beta (Adrb), Non-selective Binding (AID 2283298). Put shortly: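 Rat cortical membranes incubated 1 h with beta-adrenergic radioligand and test chemical; bound ligand measured by filtration and scintillation counting. Screen at 25 uM duplicate, then concentration series with 50 uM maximum; loss of signal versus DMSO.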
Chain of rat Adrenergic Receptor, Beta (Adrb), Non-selective Binding, Adrb1 (gene 24925) (P18090 whole entry, looked up): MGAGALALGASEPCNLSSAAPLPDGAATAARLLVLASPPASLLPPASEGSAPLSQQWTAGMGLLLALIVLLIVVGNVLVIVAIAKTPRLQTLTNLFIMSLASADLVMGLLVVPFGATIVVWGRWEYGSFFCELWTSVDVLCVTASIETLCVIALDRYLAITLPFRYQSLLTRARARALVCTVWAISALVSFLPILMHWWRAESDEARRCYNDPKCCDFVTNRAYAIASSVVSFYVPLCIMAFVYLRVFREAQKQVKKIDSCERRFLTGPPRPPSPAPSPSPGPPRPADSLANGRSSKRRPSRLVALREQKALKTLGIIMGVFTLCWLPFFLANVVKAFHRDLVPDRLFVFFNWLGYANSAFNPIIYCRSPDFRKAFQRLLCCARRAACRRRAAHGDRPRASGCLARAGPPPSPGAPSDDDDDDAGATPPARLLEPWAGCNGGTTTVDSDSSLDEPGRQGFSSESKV

Test [11] concerns the target rat Adrenergic Receptor, Alpha 2 (Adra2), Non-selective Binding, Adra2a (gene 25083) (UniProt P22909). The experiment in a line: NVS_GPCR_rAdra2_NonSelective: NovaScreen (NVS) G Protein-Coupled Receptor Assay for rat Adrenergic Receptor, Alpha 2 (Adra2), Non-selective Binding (AID 2283299). In outline:
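Filter-based scintillation counting of radioligand binding to rat cortical membrane receptors, measured 1.25 hours post-dosing; loss of signal versus DMSO indicates displacement. Initial single-concentration duplicate at 25 uM, then concentration series.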

Test [12] deals with human Opioid Receptor Mu (Opiate Mu), OPRM1 (gene 4988) (UniProt P35372). Put plainly: NVS_GPCR_hOpiate_mu: NovaScreen (NVS) G Protein-Coupled Receptor Assay for human Opioid Receptor Mu (Opiate Mu) (AID 2283290).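 Note: hits lower bound tracer signal versus DMSO meaning displacement of the ligand.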 In outline: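 Primary screen in duplicate at 25 uM, with actives followed in concentration series. CHO-derived receptor membranes, cell-free; bound radioligand read by scintillation counting after filtration at 2.5 h, decrease scored against DMSO.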
Chain of human Opioid Receptor Mu (Opiate Mu), OPRM1 (gene 4988) (P35372 whole entry, looked up): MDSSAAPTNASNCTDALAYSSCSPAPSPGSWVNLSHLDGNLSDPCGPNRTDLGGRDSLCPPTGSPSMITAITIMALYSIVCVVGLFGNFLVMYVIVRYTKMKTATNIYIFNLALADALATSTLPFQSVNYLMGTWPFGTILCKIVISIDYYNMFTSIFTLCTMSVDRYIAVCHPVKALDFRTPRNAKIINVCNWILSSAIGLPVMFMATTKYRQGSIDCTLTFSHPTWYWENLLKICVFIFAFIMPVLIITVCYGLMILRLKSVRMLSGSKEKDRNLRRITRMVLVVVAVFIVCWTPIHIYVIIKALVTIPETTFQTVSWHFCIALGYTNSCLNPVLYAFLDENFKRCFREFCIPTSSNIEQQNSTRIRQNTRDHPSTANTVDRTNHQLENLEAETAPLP

Test [13] has as its target mouse Cholecystokinin, CCK2 Receptor (CCKB), Cckbr (gene 12426) (UniProt P56481). The experiment in a line: NVS_GPCR_mCKKBCentral: NovaScreen (NVS) G Protein-Coupled Receptor Assay for mouse Cholecystokinin, CCK2 Receptor (CCKB) (AID 2283293). Put shortly: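 Mouse forebrain membrane preparation incubated 2 h with chemical and radioligand; bound radioactivity counted after filtration. Single-concentration duplicate screen at 25 uM, then concentration series to 50 uM max for hits, DMSO as baseline.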

Test [14] addresses guinea pig Serotonin, 5-Hydroxytryptamine Receptor 4 (5HT4), HTR4 (gene 100135548) (UniProt O70528). The experiment in a line: NVS_GPCR_g5HT4: NovaScreen (NVS) G Protein-Coupled Receptor Assay for guinea pig Serotonin, 5-Hydroxytryptamine Receptor 4 (5HT4) (AID 2283294). In outline:
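Compounds first screened in duplicate at 25 uM, actives followed up in concentration series. Binding measured as displacement of specific radioligand from guinea pig striatal membranes, 1 h, filter-based scintillation read-out versus DMSO baseline.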

Test [15] concerns the target rat Histamine Receptor (H3), Hrh3 (gene 85268) (UniProt Q9QYN8). The experiment in a line: NVS_GPCR_rH3: NovaScreen (NVS) G Protein-Coupled Receptor Assay for rat Histamine Receptor (H3) (AID 2283303). Put shortly:
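Filter-binding radioligand competition on rat forebrain membranes, 1 h incubation; compounds screened at 25 µM in duplicate and followed in concentration series to 50 µM, loss of bound signal vs DMSO.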

For test [16], the target named is rat Somatostatin Receptor (SST), Sstr1 (gene 25033) (UniProt P28646). The experiment in a line: NVS_GPCR_rSST: NovaScreen (NVS) G Protein-Coupled Receptor Assay for rat Somatostatin Receptor (SST) (AID 2283314). In outline:
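Single-concentration duplicate screen (25 uM), then concentration-response up to 50 uM for chemicals passing a threshold such as 30% inhibition. Membranes came from rat forebrain. Binding was measured 1 h post-dose by filter radiodetection and scintillation, relative to DMSO.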

In test [17] the target is human Vasopressin 1A Receptor (V1A), AVPR1A (gene 552) (UniProt P37288). The experiment in a line: NVS_GPCR_hV1A: NovaScreen (NVS) G Protein-Coupled Receptor Assay for human Vasopressin 1A Receptor (V1A) (AID 2283284). In outline:
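Single-concentration duplicate screen at 25 uM, with concentration-response follow-up (top 50 uM) for actives. The assay measured displacement of a radioligand from human platelet-derived receptor after 1.5 h, detected by filtration and scintillation counting.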

Molecules are shown by their SMILES. Results filed as inconclusive are left out. The source made the active and inactive calls. Rule for the calls: active = hit-call score of the fitted dose curve at least 0.9, where 1 is the maximum; inconclusive = response in the unintended direction; inactive = score below 0.9.

Chain of Adra2b (gene 24174) (P19328 whole entry, looked up): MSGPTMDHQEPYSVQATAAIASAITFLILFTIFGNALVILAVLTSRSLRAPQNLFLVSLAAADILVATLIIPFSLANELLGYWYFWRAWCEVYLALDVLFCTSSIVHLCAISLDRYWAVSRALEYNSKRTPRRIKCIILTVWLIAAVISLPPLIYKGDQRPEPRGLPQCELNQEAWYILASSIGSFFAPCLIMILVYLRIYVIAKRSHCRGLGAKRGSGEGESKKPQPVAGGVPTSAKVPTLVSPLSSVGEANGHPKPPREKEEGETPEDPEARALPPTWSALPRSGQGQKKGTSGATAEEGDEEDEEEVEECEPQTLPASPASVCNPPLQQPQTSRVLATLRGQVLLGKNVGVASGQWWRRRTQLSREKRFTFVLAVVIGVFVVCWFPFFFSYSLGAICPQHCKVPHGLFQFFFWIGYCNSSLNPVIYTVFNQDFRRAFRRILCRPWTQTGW
Chain of rat Neurokinin-3 Receptor (NK3), Tacr3 (gene 24808) (P16177 whole entry, looked up): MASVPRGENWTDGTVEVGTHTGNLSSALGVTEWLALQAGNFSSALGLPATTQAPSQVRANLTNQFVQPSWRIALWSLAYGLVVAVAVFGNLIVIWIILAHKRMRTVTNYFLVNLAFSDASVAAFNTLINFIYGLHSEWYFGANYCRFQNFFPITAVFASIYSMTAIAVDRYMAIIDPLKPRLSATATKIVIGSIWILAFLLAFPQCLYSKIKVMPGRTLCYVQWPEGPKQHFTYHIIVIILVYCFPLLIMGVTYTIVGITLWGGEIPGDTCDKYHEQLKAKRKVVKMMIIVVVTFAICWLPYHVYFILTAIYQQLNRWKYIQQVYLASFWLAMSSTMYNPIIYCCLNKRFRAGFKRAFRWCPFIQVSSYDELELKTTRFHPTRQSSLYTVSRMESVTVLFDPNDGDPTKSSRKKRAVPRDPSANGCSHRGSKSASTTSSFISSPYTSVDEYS
Chain of rat Serotonin, 5-Hydroxytryptamine Receptor 1 (5HT1), Non-Selective Binding, Htr1a (gene 24473) (P19327 whole entry, looked up): as the sequence (P19327 whole entry, looked up) above
Chain of mouse Cholecystokinin, CCK1 Receptor (CCKA), Cckar (gene 12425) (O08786 whole entry, looked up): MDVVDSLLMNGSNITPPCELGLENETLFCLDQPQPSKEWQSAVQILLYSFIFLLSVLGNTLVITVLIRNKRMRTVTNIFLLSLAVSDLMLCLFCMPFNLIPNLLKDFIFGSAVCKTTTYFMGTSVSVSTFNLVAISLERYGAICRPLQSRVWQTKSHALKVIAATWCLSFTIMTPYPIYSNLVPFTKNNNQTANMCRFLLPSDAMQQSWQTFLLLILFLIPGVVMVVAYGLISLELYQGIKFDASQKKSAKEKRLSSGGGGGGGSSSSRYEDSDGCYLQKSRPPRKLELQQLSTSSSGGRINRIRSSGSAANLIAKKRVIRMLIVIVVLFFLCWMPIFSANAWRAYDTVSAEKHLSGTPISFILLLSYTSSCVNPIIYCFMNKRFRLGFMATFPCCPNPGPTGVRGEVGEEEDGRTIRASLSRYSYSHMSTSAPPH
Chain of rat Adrenergic Receptor, Alpha 2 (Adra2), Non-selective Binding, Adra2a (gene 25083) (P22909 whole entry, looked up): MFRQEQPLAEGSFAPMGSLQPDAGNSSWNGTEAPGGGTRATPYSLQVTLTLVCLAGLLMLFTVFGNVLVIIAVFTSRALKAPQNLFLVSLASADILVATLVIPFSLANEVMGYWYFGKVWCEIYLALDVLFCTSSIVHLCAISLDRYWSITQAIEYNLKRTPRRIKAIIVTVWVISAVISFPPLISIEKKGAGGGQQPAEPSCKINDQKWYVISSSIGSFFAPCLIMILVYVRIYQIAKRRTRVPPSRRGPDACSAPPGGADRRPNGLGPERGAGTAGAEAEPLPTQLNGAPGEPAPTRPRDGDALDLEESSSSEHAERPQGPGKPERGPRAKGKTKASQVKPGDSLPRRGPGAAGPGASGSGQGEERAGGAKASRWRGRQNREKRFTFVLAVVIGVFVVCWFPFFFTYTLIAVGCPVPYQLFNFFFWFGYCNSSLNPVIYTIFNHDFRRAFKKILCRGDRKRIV
Chain of rat Somatostatin Receptor (SST), Sstr1 (gene 25033) (P28646 whole entry, looked up): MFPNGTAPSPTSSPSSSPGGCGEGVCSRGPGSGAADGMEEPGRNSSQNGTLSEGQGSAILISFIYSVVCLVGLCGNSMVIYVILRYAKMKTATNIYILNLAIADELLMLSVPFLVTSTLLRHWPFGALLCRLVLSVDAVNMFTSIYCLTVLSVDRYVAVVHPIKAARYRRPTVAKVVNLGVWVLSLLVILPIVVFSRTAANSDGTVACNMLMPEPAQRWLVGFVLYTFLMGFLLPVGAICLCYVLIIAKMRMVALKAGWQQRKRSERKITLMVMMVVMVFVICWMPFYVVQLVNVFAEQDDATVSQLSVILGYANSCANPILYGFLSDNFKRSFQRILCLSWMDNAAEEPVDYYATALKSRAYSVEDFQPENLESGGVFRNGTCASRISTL

For the compound `O=P(OC(CCl)CCl)(OC(CCl)CCl)OC(CCl)CCl`, the compound was called inactive in test [1] and in test [3]. In test [2], the AC50 was 8.52 µM (active).

`COc1ccc(-n2nc(C(F)F)cc2-c2ccc(S(C)=O)cc2)cc1` (centres undefined): in test [2], the AC50 is 11.5 µM (active). Also, the call (in the test with Adra2b (gene 24174); in test [4]; in test [5]) was inactive.

Turning to `O=c1[nH]c2ccc(S(=O)CCN3CCC(Cc4ccc(F)cc4)CC3)cc2o1` (centres undefined), the outcome in test [6] and in test [10] was inactive. The AC50 was 5.88 µM (active) in [7]; 3.25 µM (active) in test [8]; 3.46 µM (active) in test [9]; 1.88 µM (active) in [11]; 0.609 µM (active) in the test with Adra2b (gene 24174).

Consider `COc1ccc(/C=C/S(=O)(=O)NC(=O)c2ccc(C)cc2Cl)cc1`, for which the AC50 in [1] was 22.7 µM (active). Moreover, the compound was classed as inactive in [5].

Consider `CNS(=O)(=O)c1cc(C(=O)N2CCC(CCN3C4CCC3CC(n3c(C)nc5ccccc53)C4)(c3cccc(F)c3)CC2)c(Cl)cc1F` (centres undefined), for which the half-maximal activity concentration (AC50) in [2] was 1.33 µM (active); in test [12] it was 4.96 µM (active); in test [8] it was 14.9 µM (active); in test [9] it was 2.1 µM (active); in test [15], 1.85 µM (active); in the test with Adra2b (gene 24174), 7.6 µM (active). Moreover, the AC50 is 5.41 µM (active) in test [4] and 16.1 µM (active) in [5]. The result in test [13], in [14], in test [7] and in [16] was inactive.

Consider `CC1=CC(=O)CC(C)(C)C1`, for which the half-maximal activity concentration (AC50) in test [17] was 18.5 µM (active). Further, the compound was called inactive in test [10].

Take `On1ccccc1=S`: in [6], the half-maximal activity concentration (AC50) is 16.2 µM (active). In test [12], the compound was classed as inactive.

As to `Fc1ccccc1[C@@H](F)COC1CCC(Nc2ncnc3[nH]ncc23)CC1` (some centres undefined), the AC50 in [3] was 7.93 µM (active).

Regarding `CC(C)(O)c1coc(S(=O)(=O)NC(=O)Nc2c3c(cc4c2CCC4)CCC3)c1`, the concentration at half-maximal activity (AC50) in test [3] was 25 µM (active).
